{
  "source": "PubChem BioAssay (NCATS)",
  "key": {"[1]": {"assay": "Quantitative High-Throughput drug screen in 47 multiple myeloma cell lines against the NCATS MIPE library collection: KMS34_JCRB cell viability assay (AID 1918985); further: nearly all actives have a fitted effect of over 40% in size", "how_it_was_run": "(§1)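 500 cells/well; MIPE 4.0 drugs pin-transferred; 48 h, 37C, 5% CO2. CellTiter-Glo, 5 min RT, luminescence. Controls: DMSO 100%, media 0%.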"}, "[2]": {"assay": "Quantitative High-Throughput drug screen in 47 multiple myeloma cell lines against the NCATS MIPE library collection: XG6_PLB cell viability assay (AID 1919865)", "how_it_was_run": "as §1"}, "[3]": {"assay": "Quantitative High-Throughput drug screen in 47 multiple myeloma cell lines against the NCATS MIPE library collection: OPM1_PLB cell viability assay (AID 1918989)", "how_it_was_run": "as §1"}, "[4]": {"assay": "Quantitative High-Throughput drug screen in 47 multiple myeloma cell lines against the NCATS MIPE library collection: VP6_DJ cell viability assay (AID 1919867)", "how_it_was_run": "as §1"}, "[5]": {"assay": "Quantitative High-Throughput drug screen in 47 multiple myeloma cell lines against the NCATS MIPE library collection: OCIMY5_PLB cell viability assay (AID 1918988)", "settings": "OCI-MY5 myeloma viability, ATP luminescence, 48 h", "how_it_was_run": "as §1"}, "[6]": {"assay": "Quantitative High-Throughput drug screen in 47 multiple myeloma cell lines against the NCATS MIPE library collection: SKMM1_PLB cell viability assay (AID 1919863)", "settings": "SKMM1 myeloma viability, CellTiter-Glo ATP, 48 h; viability: stronger effect = lower value", "how_it_was_run": "as §1"}, "[7]": {"assay": "Quantitative High-Throughput drug screen in 47 multiple myeloma cell lines against the NCATS MIPE library collection: U266_ATCC cell viability assay (AID 1919864)", "how_it_was_run": "as §1"}, "[8]": {"assay": "Quantitative High-Throughput drug screen in 47 multiple myeloma cell lines against the NCATS MIPE library collection: XG1_PLB cell viability assay (AID 1919866)", "source_text": "(§2) PI: Beverly A. Mock Ph.D.\n(§3) Laboratory of Cancer Biology and Genetics,\n(§4) Center for Cancer Research, National Cancer Institute,\n(§5) National Institute of Health, Bethesda, Maryland\n(§6) Drug resistance and disease progression are common in multiple myeloma (MM) patients, underscoring the need for new therapeutic combinations. […] We hypothesized that effective combinations would reduce MYC expression and enhance p16 activity. […] These preclinical data identify potentially useful drug combinations for evaluation in drug-resistant MM and reveal potential mechanisms of combined drug sensitivity.\n(§7) Described herein is the primary MIPE qHTS used to cherrypick compounds. Validated compounds were then further tested for potential synergistic activiy.\n[1] […]\n(§8) 5; Detector; 425V; Luminescence; Viewlux PerkinElmer. […]\n(§9) 1. […] Briefly, the corresponding myeloma cell lines were screened in 1,536-well plates with 500 cells, 5-uL per well for inhibition of cell viability (assessed by measuring ATP levels with CellTiterGlo). […]\n(§10) 5. Signal was measured as median relative luminescence units on a ViewLux (PerkinElmer) multiplate reader. […]"}, "[9]": {"assay": "Quantitative High-Throughput drug screen in 47 multiple myeloma cell lines against the NCATS MIPE library collection: OCIMY7_PLB cell viability assay (AID 1918987)", "settings": "OCI-MY7 myeloma viability, CellTiter-Glo ATP, 48 h", "source_text": "as §2, §3, §4, §5, §6, §7\n[1] […]\nas §8, §9, §10"}, "[10]": {"assay": "Quantitative High-Throughput drug screen in 47 multiple myeloma cell lines against the NCATS MIPE library collection: UTMC2_PLB cell viability assay (AID 1919868)", "settings": "CellTiter-Glo ATP luminescence, 48 h", "how_it_was_run": "as §1"}},
  "note": "Results filed as inconclusive are left out. The source made the active and inactive calls. The call rests on the fitted dose curve; in most records, active means well fitted cell-killing curve with a large enough effect; inconclusive means small, poorly fitted or top-dose-only effect, or effect the other way; inactive means no such curve, though single readings can be large or run the other way. Potency means the concentration at half of the fitted maximal effect.",
  "data": [
    {"smiles": "O=C(O)c1nn(Cc2ccc(Cl)cc2Cl)c2ccccc12", "values": [
      {"measurement": "Potency", "setting": "[1]", "result": "inactive"},
      {"measurement": "Potency", "setting": "[2]", "result": "inactive"}
    ]},
    {"smiles": "COC(=O)C1=CCCN(C)C1", "values": [
      {"measurement": "Potency", "setting": "[1]", "result": "inactive"},
      {"measurement": "Potency", "setting": "[3]", "result": "inactive"},
      {"measurement": "Potency", "setting": "[2]", "result": "inactive"},
      {"measurement": "Potency", "setting": "[4]", "result": "inactive"}
    ]},
    {"smiles": "COc1ccc(C(=O)N2CCCC2=O)cc1", "values": [
      {"measurement": "Potency", "setting": "[5]", "result": "662 nM (active)"},
      {"measurement": "viability", "setting": "[6]", "result": "101% (inactive)"},
      {"measurement": "Potency", "setting": "[7]", "result": "inactive"},
      {"measurement": "Potency", "setting": "[2]", "result": "inactive"},
      {"measurement": "Potency", "setting": "[8]", "result": "inactive"}
    ]},
    {"smiles": "C[C@@H]1C[C@@H]([C@H](O)CC2CC(=O)NC(=O)C2)C(=O)[C@@H](C)C1", "values": [
      {"measurement": "Potency", "setting": "[1]", "result": "118 nM (active)"},
      {"measurement": "Potency", "setting": "[9]", "result": "2640 nM (active)"},
      {"measurement": "Potency", "setting": "[5]", "result": "1660 nM (active)"},
      {"measurement": "Potency", "setting": "[3]", "result": "833 nM (active)"},
      {"measurement": "Potency", "setting": "[6]", "result": "296 nM (active)"},
      {"measurement": "Potency", "setting": "[7]", "result": "1050 nM (active)"},
      {"measurement": "Potency", "setting": "[2]", "result": "743 nM (active)"},
      {"measurement": "Potency", "setting": "[8]", "result": "372 nM (active)"},
      {"measurement": "Potency", "setting": "[4]", "result": "296 nM (active)"},
      {"measurement": "Potency", "setting": "[10]", "result": "833 nM (active)"}
    ]}
  ]
}
